In publication PMC11006913 one finds binding signal data, which are given here for 19 sequences.

Common to all, as to assay: PBM; 200 nM protein, PBS
Holding throughout (details): dsDNA, one strand shown

For test [1], the target named is HOXA2 (Homo sapiens, UniProt O43364 129-215, R185T).
For test [2], the target named is HOXA2 (Homo sapiens, UniProt O43364 129-215, R185K).
Test [3] has as its target HOXA2 (Homo sapiens, UniProt O43364 129-215, Y150S).
In test [4] the target is HOXA2 (Homo sapiens, UniProt O43364 129-215).
HOXA2 (Homo sapiens, UniProt O43364 129-215), sequence (O43364 129-215): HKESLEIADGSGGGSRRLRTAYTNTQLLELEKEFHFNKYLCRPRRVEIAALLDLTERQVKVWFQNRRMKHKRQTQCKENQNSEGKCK
The target of test [5] is HOXA4 (Homo sapiens, UniProt Q00056 201-287, R217L).
HOXA4 (Homo sapiens, UniProt Q00056 201-287, R217L), sequence (Q00056 201-287 R217L): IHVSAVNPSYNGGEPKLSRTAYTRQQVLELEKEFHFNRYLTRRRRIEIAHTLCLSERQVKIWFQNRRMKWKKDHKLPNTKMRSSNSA
Test [6] has as its target HOXA4 (Homo sapiens, UniProt Q00056 201-287).
The target of test [7] is ALX3 (Homo sapiens, UniProt O95076 139-225, N203Q).
ALX3 (Homo sapiens, UniProt O95076 139-225, N203Q), sequence (O95076 139-225 N203Q): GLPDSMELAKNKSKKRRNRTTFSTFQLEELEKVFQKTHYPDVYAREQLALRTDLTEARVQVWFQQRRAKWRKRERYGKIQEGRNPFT
In test [8] the target is ALX3 (Homo sapiens, UniProt O95076 139-225).
ALX3 (Homo sapiens, UniProt O95076 139-225), sequence (O95076 139-225): as the sequence (O95076 139-225 N203Q) above, with Q65N counted along it
Test [9] concerns the target ALX3 (Homo sapiens, UniProt O95076 139-225, N203S).
In test [10] the target is T1, NKX2-6 (Homo sapiens, UniProt A6NCS4 118-204).
T1 sequence: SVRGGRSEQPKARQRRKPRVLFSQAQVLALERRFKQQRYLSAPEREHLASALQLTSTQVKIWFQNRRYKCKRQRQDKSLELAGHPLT

In test [11] the target is T2, NKX2-6 (Homo sapiens, UniProt A6NCS4 118-204, F151L).
T2 sequence: T1 sequence with F34L

Test [12] has as its target HOXD13 (Homo sapiens, UniProt P35453 263-343).
Test [13] addresses HOXD13 (Homo sapiens, UniProt P35453 263-343, T313A).
Test [14] addresses MSX2 (Homo sapiens, UniProt P35548 130-214).
Test [15] deals with MSX2 (Homo sapiens, UniProt P35548 130-214, F161Y).
MSX2 (Homo sapiens, UniProt P35548 130-214, F161Y), sequence (P35548 130-214 F161Y): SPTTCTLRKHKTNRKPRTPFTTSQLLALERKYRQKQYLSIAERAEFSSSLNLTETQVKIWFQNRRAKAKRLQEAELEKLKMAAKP
The next test deals with CRX (Homo sapiens, UniProt O43186 26-111, R41L).
CRX, sequence (O43186 26-111 R41L): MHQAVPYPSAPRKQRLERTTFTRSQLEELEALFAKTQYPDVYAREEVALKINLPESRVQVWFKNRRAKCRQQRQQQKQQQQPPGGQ
Another test deals with HOXB6 (Homo sapiens, UniProt P17509 132-218).
HOXB6, sequence (P17509 132-218): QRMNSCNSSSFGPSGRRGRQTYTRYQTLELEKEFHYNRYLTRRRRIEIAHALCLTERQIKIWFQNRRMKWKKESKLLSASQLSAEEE
The target in test [16] is T3, NKX2-6 (Homo sapiens, UniProt A6NCS4 118-204, R150C).
T3 sequence: T1 sequence with R33C

Test [17] has as its target PROP1 (Homo sapiens, UniProt O75360 56-141).
The target in test [18] is PROP1 (Homo sapiens, UniProt O75360 56-141, R99H).
PROP1 (Homo sapiens, UniProt O75360 56-141, R99H), sequence (O75360 56-141 R99H): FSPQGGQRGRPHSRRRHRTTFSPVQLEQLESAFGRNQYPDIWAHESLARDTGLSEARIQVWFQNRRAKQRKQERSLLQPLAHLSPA
Test [19] addresses PROP1 (Homo sapiens, UniProt O75360 56-141, F88S).
In test [20] the target is NKX3-2 (Homo sapiens, UniProt P78367 192-278, P234S).
NKX3-2 (Homo sapiens, UniProt P78367 192-278, P234S), sequence (P78367 192-278 P234S): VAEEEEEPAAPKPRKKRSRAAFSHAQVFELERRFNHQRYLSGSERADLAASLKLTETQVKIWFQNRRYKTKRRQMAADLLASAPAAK
Test [21] has as its target NKX3-2 (Homo sapiens, UniProt P78367 192-278).
Test [22] addresses HOXC9 (Homo sapiens, UniProt P31274 178-260).
For test [23], the target named is HOXC9 (Homo sapiens, UniProt P31274 178-260, R222W).
HOXC9 (Homo sapiens, UniProt P31274 178-260, R222W), sequence (P31274 178-260 R222W): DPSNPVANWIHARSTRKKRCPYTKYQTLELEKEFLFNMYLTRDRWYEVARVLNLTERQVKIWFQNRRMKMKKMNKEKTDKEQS
Test [24] has as its target ALX1 (Homo sapiens, UniProt Q15699 118-204, L144V).
Test [25] concerns the target ALX1 (Homo sapiens, UniProt Q15699 118-204, L144R).
For test [26], the target named is ALX1 (Homo sapiens, UniProt Q15699 118-204).
ALX1 (Homo sapiens, UniProt Q15699 118-204), sequence (Q15699 118-204): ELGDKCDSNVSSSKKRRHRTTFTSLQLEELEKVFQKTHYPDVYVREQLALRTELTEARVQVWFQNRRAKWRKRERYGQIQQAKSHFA

Residue numbers refer to the chain shown, from its start.

PROP1 (Homo sapiens, UniProt O75360 56-141), sequence (O75360 56-141): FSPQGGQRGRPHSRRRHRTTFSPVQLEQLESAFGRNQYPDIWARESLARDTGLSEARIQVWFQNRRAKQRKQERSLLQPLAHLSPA
NKX3-2 (Homo sapiens, UniProt P78367 192-278), sequence (P78367 192-278): as the sequence (P78367 192-278 P234S) above, with S43P counted along it
HOXA2 (Homo sapiens, UniProt O43364 129-215, R185T), sequence (O43364 129-215 R185T): as the sequence (O43364 129-215) above, with R57T counted along it
MSX2 (Homo sapiens, UniProt P35548 130-214), sequence (P35548 130-214): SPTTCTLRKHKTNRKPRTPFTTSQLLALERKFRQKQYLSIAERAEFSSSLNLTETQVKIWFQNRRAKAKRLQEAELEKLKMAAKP
PROP1 (Homo sapiens, UniProt O75360 56-141, F88S), sequence (O75360 56-141 F88S): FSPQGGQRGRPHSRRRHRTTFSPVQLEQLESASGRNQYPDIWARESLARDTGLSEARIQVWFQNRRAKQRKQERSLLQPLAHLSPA
HOXA2 (Homo sapiens, UniProt O43364 129-215, R185K), sequence (O43364 129-215 R185K): as the sequence (O43364 129-215) above, with R57K counted along it
HOXA2 (Homo sapiens, UniProt O43364 129-215, Y150S), sequence (O43364 129-215 Y150S): as the sequence (O43364 129-215) above, with Y22S counted along it
ALX1 (Homo sapiens, UniProt Q15699 118-204, L144R), sequence (Q15699 118-204 L144R): as the sequence (Q15699 118-204) above, with L27R counted along it
HOXC9 (Homo sapiens, UniProt P31274 178-260), sequence (P31274 178-260): as the sequence (P31274 178-260 R222W) above, with W45R counted along it
HOXD13 (Homo sapiens, UniProt P35453 263-343), sequence (P35453 263-343): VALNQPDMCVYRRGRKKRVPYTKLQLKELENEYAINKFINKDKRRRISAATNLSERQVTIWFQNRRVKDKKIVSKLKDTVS
HOXA4 (Homo sapiens, UniProt Q00056 201-287), sequence (Q00056 201-287): as the sequence (Q00056 201-287 R217L) above, with L17R counted along it
ALX3 (Homo sapiens, UniProt O95076 139-225, N203S), sequence (O95076 139-225 N203S): as the sequence (O95076 139-225 N203Q) above, with Q65S counted along it
HOXD13 (Homo sapiens, UniProt P35453 263-343, T313A), sequence (P35453 263-343 T313A): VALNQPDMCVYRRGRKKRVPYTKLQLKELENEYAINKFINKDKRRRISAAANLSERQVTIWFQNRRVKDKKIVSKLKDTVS
ALX1 (Homo sapiens, UniProt Q15699 118-204, L144V), sequence (Q15699 118-204 L144V): as the sequence (Q15699 118-204) above, with L27V counted along it

On to CAATCACA, for which the binding signal with HOXA2 [1] was 9.53 upbm affinity estimate (log intensity, higher = more binding, comparable within an allelic series); with HOXA2 [2], 11.8 upbm affinity estimate (log intensity, higher = more binding, comparable within an allelic series); with HOXA2 [3], 10.8 upbm affinity estimate (log intensity, higher = more binding, comparable within an allelic series); with HOXA2 [4], 9.4 upbm affinity estimate (log intensity, higher = more binding, comparable within an allelic series).

CAGCCACG: the binding signal with HOXA2 [1] was 7.22 upbm affinity estimate (log intensity, higher = more binding, comparable within an allelic series); with HOXA2 [2], 10.5 upbm affinity estimate (log intensity, higher = more binding, comparable within an allelic series); with HOXA2 [3], 10.4 upbm affinity estimate (log intensity, higher = more binding, comparable within an allelic series); with HOXA2 [4], 7.24 upbm affinity estimate (log intensity, higher = more binding, comparable within an allelic series).

Regarding AAAAATAT, the binding signal is 10.8 upbm affinity estimate (log intensity, higher = more binding, comparable within an allelic series) with HOXA4 [5] and 11.1 upbm affinity estimate (log intensity, higher = more binding, comparable within an allelic series) in the test with HOXA4 [6].

With ACATTAGC, the binding signal with HOXA4 [5] was 10.8 upbm affinity estimate (log intensity, higher = more binding, comparable within an allelic series).

With ATATAGTA, the binding signal in the test with ALX3 [7] was 8.55 upbm affinity estimate (log intensity, higher = more binding, comparable within an allelic series).

On to AATGTGAA, for which the binding signal in the test with ALX3 [7] was 8.3 upbm affinity estimate (log intensity, higher = more binding, comparable within an allelic series); with ALX3 [8] it was 9.35 upbm affinity estimate (log intensity, higher = more binding, comparable within an allelic series); with ALX3 [9], 8.37 upbm affinity estimate (log intensity, higher = more binding, comparable within an allelic series).

As to CCTATTTA, the binding signal in the test with NKX2-6 [10] was 11.2 upbm affinity estimate (log intensity, higher = more binding, comparable within an allelic series); with NKX2-6 [11], 9.86 upbm affinity estimate (log intensity, higher = more binding, comparable within an allelic series).

With TGTGTAAA, the binding signal in the test with HOXD13 [12] was 11.1 upbm affinity estimate (log intensity, higher = more binding, comparable within an allelic series); with HOXD13 [13], 11 upbm affinity estimate (log intensity, higher = more binding, comparable within an allelic series).

In the case of CACACTAA, the binding signal in the test with MSX2 [14] is 10.8 upbm affinity estimate (log intensity, higher = more binding, comparable within an allelic series); with MSX2 [15], 10.7 upbm affinity estimate (log intensity, higher = more binding, comparable within an allelic series).

As for TAATAGTA, the binding signal with MSX2 [14] was 11.7 upbm affinity estimate (log intensity, higher = more binding, comparable within an allelic series); in the test with MSX2 [15], 11.5 upbm affinity estimate (log intensity, higher = more binding, comparable within an allelic series).

For the sequence ATTTAATC, the binding signal with CRX is 12.3 upbm affinity estimate (log intensity, higher = more binding, comparable within an allelic series).

With AATACCAT, the binding signal with HOXB6 is 10.3 upbm affinity estimate (log intensity, higher = more binding, comparable within an allelic series).

In the case of AGCCCCCG, the binding signal was 9.1 upbm affinity estimate (log intensity, higher = more binding, comparable within an allelic series) in the test with NKX2-6 [16]; 6.76 upbm affinity estimate (log intensity, higher = more binding, comparable within an allelic series) in the test with PROP1 [17]; 6.62 upbm affinity estimate (log intensity, higher = more binding, comparable within an allelic series) with PROP1 [18]; 6.15 upbm affinity estimate (log intensity, higher = more binding, comparable within an allelic series) in the test with PROP1 [19].

Turning to AAGTGGTG, the binding signal with NKX2-6 [16] is 11.6 upbm affinity estimate (log intensity, higher = more binding, comparable within an allelic series); with NKX3-2 [20], 12.7 upbm affinity estimate (log intensity, higher = more binding, comparable within an allelic series); in the test with NKX3-2 [21] it was 12.8 upbm affinity estimate (log intensity, higher = more binding, comparable within an allelic series).

GTCGATAA: the binding signal with HOXC9 [22] was 10.9 upbm affinity estimate (log intensity, higher = more binding, comparable within an allelic series); with PROP1 [17], 8.04 upbm affinity estimate (log intensity, higher = more binding, comparable within an allelic series); in the test with HOXC9 [23], 10.3 upbm affinity estimate (log intensity, higher = more binding, comparable within an allelic series).

As for CACTTACA, the binding signal in the test with NKX2-6 [16] is 11.6 upbm affinity estimate (log intensity, higher = more binding, comparable within an allelic series); with NKX2-6 [11] it was 10.6 upbm affinity estimate (log intensity, higher = more binding, comparable within an allelic series); with NKX3-2 [20], 12.6 upbm affinity estimate (log intensity, higher = more binding, comparable within an allelic series); with NKX3-2 [21] it was 12.6 upbm affinity estimate (log intensity, higher = more binding, comparable within an allelic series).

As to GCCCACGA, the binding signal with NKX2-6 [16] was 9.49 upbm affinity estimate (log intensity, higher = more binding, comparable within an allelic series); in the test with ALX1 [24] it was 6.38 upbm affinity estimate (log intensity, higher = more binding, comparable within an allelic series); with ALX1 [25], 6.28 upbm affinity estimate (log intensity, higher = more binding, comparable within an allelic series); with ALX1 [26], 6.37 upbm affinity estimate (log intensity, higher = more binding, comparable within an allelic series).

Regarding CACAGGCC, the binding signal in the test with NKX2-6 [16] was 9.58 upbm affinity estimate (log intensity, higher = more binding, comparable within an allelic series); with PROP1 [17], 6.73 upbm affinity estimate (log intensity, higher = more binding, comparable within an allelic series); in the test with PROP1 [18], 6.9 upbm affinity estimate (log intensity, higher = more binding, comparable within an allelic series); with PROP1 [19] it was 6.72 upbm affinity estimate (log intensity, higher = more binding, comparable within an allelic series).

Turning to AAGTGCAC, the binding signal in the test with NKX2-6 [16] is 11.6 upbm affinity estimate (log intensity, higher = more binding, comparable within an allelic series); in the test with NKX3-2 [20], 12.6 upbm affinity estimate (log intensity, higher = more binding, comparable within an allelic series); with NKX3-2 [21], 12.7 upbm affinity estimate (log intensity, higher = more binding, comparable within an allelic series).
